Common to all, as to test: PBM; 200 nM protein, PBS
Conditions in all cases: dsDNA, one strand shown

Experiment [1] deals with HOXB4 (Homo sapiens, UniProt P17483 148-234).
The target of experiment [2] is HOXB4 (Homo sapiens, UniProt P17483 148-234, V174I).
The target of experiment [3] is HOXA4 (Homo sapiens, UniProt Q00056 201-287, W262R).
Experiment [4] deals with HOXA2 (Homo sapiens, UniProt O43364 129-215, R185T).
The target in experiment [5] is HOXA4 (Homo sapiens, UniProt Q00056 201-287, R217L).
Sequence of HOXA4 (Homo sapiens, UniProt Q00056 201-287, R217L) (Q00056 201-287 R217L): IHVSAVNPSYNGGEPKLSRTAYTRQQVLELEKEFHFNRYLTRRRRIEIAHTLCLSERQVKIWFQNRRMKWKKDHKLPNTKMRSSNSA
In experiment [6] the target is HOXA2 (Homo sapiens, UniProt O43364 129-215, R185K).
Sequence of HOXA2 (Homo sapiens, UniProt O43364 129-215, R185K) (O43364 129-215 R185K): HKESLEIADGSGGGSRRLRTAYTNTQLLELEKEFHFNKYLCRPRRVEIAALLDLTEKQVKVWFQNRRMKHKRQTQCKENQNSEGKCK
Experiment [7] deals with HOXA4 (Homo sapiens, UniProt Q00056 201-287).
Sequence of HOXA4 (Homo sapiens, UniProt Q00056 201-287) (Q00056 201-287): as the sequence (Q00056 201-287 R217L) above, with L17R counted along it
Experiment [8] deals with VAX1 (Homo sapiens, UniProt Q5SQQ9 86-172).
Sequence of VAX1 (Homo sapiens, UniProt Q5SQQ9 86-172) (Q5SQQ9 86-172): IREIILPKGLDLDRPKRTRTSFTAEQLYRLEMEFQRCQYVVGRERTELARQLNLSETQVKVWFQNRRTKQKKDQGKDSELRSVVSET
In experiment [9] the target is VAX1 (Homo sapiens, UniProt Q5SQQ9 86-172, T142I).
Sequence of VAX1 (Homo sapiens, UniProt Q5SQQ9 86-172, T142I) (Q5SQQ9 86-172 T142I): as the sequence (Q5SQQ9 86-172) above, with T57I counted along it
Experiment [10] concerns the target HOXA2 (Homo sapiens, UniProt O43364 129-215, Y150S).
Experiment [11] concerns the target HOXA4 (Homo sapiens, UniProt Q00056 201-287, W262F).
Experiment [12] has as its target HOXA2 (Homo sapiens, UniProt O43364 129-215).
Experiment [13] deals with VAX1 (Homo sapiens, UniProt Q5SQQ9 86-172, K157R).
Sequence of VAX1 (Homo sapiens, UniProt Q5SQQ9 86-172, K157R) (Q5SQQ9 86-172 K157R): as the sequence (Q5SQQ9 86-172) above, with K72R counted along it
The target in experiment [14] is HESX1 (Homo sapiens, UniProt Q9UBX0 95-180, R165K).
Sequence of HESX1 (Homo sapiens, UniProt Q9UBX0 95-180, R165K) (Q9UBX0 95-180 R165K): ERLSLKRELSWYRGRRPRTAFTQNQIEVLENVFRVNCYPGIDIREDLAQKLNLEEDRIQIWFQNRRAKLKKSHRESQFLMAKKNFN
The target of experiment [15] is HESX1 (Homo sapiens, UniProt Q9UBX0 95-180).
Sequence of HESX1 (Homo sapiens, UniProt Q9UBX0 95-180) (Q9UBX0 95-180): as the sequence (Q9UBX0 95-180 R165K) above, with K71R counted along it
Experiment [16] has as its target HESX1 (Homo sapiens, UniProt Q9UBX0 95-180, R109Q).
For experiment [17], the target named is HESX1 (Homo sapiens, UniProt Q9UBX0 95-180, P111T).
Sequence of HESX1 (Homo sapiens, UniProt Q9UBX0 95-180, P111T) (Q9UBX0 95-180 P111T): as the sequence (Q9UBX0 95-180 R165K) above, with P17T, K71R counted along it
For experiment [18], the target named is HESX1 (Homo sapiens, UniProt Q9UBX0 95-180, F115L).
Sequence of HESX1 (Homo sapiens, UniProt Q9UBX0 95-180, F115L) (Q9UBX0 95-180 F115L): as the sequence (Q9UBX0 95-180 R165K) above, with F21L, K71R counted along it
Experiment [19] concerns the target T1, VENTX (Homo sapiens, UniProt O95231 78-163, R121Q).
T1 sequence: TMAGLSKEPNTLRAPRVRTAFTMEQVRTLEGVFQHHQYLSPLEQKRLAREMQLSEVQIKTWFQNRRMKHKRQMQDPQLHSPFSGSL

Experiment [20] addresses T2, VENTX (Homo sapiens, UniProt O95231 78-163, Y115F).
T2 sequence: T1 sequence with Y38F, Q44R

Numbering of substitutions follows the chain as printed.

Sequence of HOXA2 (Homo sapiens, UniProt O43364 129-215, R185T) (O43364 129-215 R185T): as the sequence (O43364 129-215 R185K) above, with K57T counted along it
Sequence of HOXB4 (Homo sapiens, UniProt P17483 148-234, V174I) (P17483 148-234 V174I): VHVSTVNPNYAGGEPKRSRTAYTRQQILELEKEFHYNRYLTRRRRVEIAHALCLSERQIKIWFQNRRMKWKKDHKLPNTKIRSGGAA
Sequence of HOXA4 (Homo sapiens, UniProt Q00056 201-287, W262R) (Q00056 201-287 W262R): as the sequence (Q00056 201-287 R217L) above, with L17R, W62R counted along it
Sequence of HOXA4 (Homo sapiens, UniProt Q00056 201-287, W262F) (Q00056 201-287 W262F): as the sequence (Q00056 201-287 R217L) above, with L17R, W62F counted along it
Sequence of HOXB4 (Homo sapiens, UniProt P17483 148-234) (P17483 148-234): as the sequence (P17483 148-234 V174I) above, with I27V counted along it
Sequence of HOXA2 (Homo sapiens, UniProt O43364 129-215, Y150S) (O43364 129-215 Y150S): as the sequence (O43364 129-215 R185K) above, with Y22S, K57R counted along it
Sequence of HOXA2 (Homo sapiens, UniProt O43364 129-215) (O43364 129-215): as the sequence (O43364 129-215 R185K) above, with K57R counted along it
Sequence of HESX1 (Homo sapiens, UniProt Q9UBX0 95-180, R109Q) (Q9UBX0 95-180 R109Q): as the sequence (Q9UBX0 95-180 R165K) above, with R15Q, K71R counted along it

As for AGCCTGGG, the binding signal in the experiment with HOXB4 [1] is 7.59 upbm affinity estimate (log intensity, higher = more binding, comparable within an allelic series); in the experiment with HOXB4 [2], 7.58 upbm affinity estimate (log intensity, higher = more binding, comparable within an allelic series).

In the case of GATCATTA, the binding signal in the experiment with HOXB4 [1] was 13.4 upbm affinity estimate (log intensity, higher = more binding, comparable within an allelic series); in the experiment with HOXA4 [3] it was 10.5 upbm affinity estimate (log intensity, higher = more binding, comparable within an allelic series); with HOXA2 [4], 12.5 upbm affinity estimate (log intensity, higher = more binding, comparable within an allelic series); with HOXA4 [5], 12.4 upbm affinity estimate (log intensity, higher = more binding, comparable within an allelic series); with HOXB4 [2], 14.1 upbm affinity estimate (log intensity, higher = more binding, comparable within an allelic series); with HOXA2 [6] it was 13.3 upbm affinity estimate (log intensity, higher = more binding, comparable within an allelic series). Besides, the binding signal with HOXA4 [7] was 14.1 upbm affinity estimate (log intensity, higher = more binding, comparable within an allelic series); with VAX1 [8], 13 upbm affinity estimate (log intensity, higher = more binding, comparable within an allelic series); with VAX1 [9], 13.1 upbm affinity estimate (log intensity, higher = more binding, comparable within an allelic series); in the experiment with HOXA2 [10], 10.9 upbm affinity estimate (log intensity, higher = more binding, comparable within an allelic series); in the experiment with HOXA4 [11], 11.9 upbm affinity estimate (log intensity, higher = more binding, comparable within an allelic series); in the experiment with HOXA2 [12], 12.6 upbm affinity estimate (log intensity, higher = more binding, comparable within an allelic series). The binding signal in the experiment with VAX1 [13] was 13 upbm affinity estimate (log intensity, higher = more binding, comparable within an allelic series).

As to TATCAATA, the binding signal with HESX1 [14] was 7.76 upbm affinity estimate (log intensity, higher = more binding, comparable within an allelic series); with HESX1 [15], 7.98 upbm affinity estimate (log intensity, higher = more binding, comparable within an allelic series); in the experiment with HESX1 [16] it was 7.49 upbm affinity estimate (log intensity, higher = more binding, comparable within an allelic series); with HESX1 [17], 7.63 upbm affinity estimate (log intensity, higher = more binding, comparable within an allelic series); with HESX1 [18], 7.36 upbm affinity estimate (log intensity, higher = more binding, comparable within an allelic series).

On to ATTGAACC, for which the binding signal in the experiment with HESX1 [14] is 7.56 upbm affinity estimate (log intensity, higher = more binding, comparable within an allelic series); in the experiment with HESX1 [15], 7.77 upbm affinity estimate (log intensity, higher = more binding, comparable within an allelic series); in the experiment with HESX1 [17] it was 7.33 upbm affinity estimate (log intensity, higher = more binding, comparable within an allelic series).

On to CATTAATG, for which the binding signal in the experiment with HOXB4 [1] is 13.4 upbm affinity estimate (log intensity, higher = more binding, comparable within an allelic series); with VENTX [19] it was 11.8 upbm affinity estimate (log intensity, higher = more binding, comparable within an allelic series); with HOXA4 [3] it was 10.7 upbm affinity estimate (log intensity, higher = more binding, comparable within an allelic series); in the experiment with VENTX [20], 11.8 upbm affinity estimate (log intensity, higher = more binding, comparable within an allelic series); with HOXA2 [4], 12.6 upbm affinity estimate (log intensity, higher = more binding, comparable within an allelic series); with HOXA4 [5] it was 12.3 upbm affinity estimate (log intensity, higher = more binding, comparable within an allelic series). The binding signal with HOXB4 [2] was 14 upbm affinity estimate (log intensity, higher = more binding, comparable within an allelic series); with HOXA2 [6], 13.4 upbm affinity estimate (log intensity, higher = more binding, comparable within an allelic series); in the experiment with HOXA4 [7] it was 14.2 upbm affinity estimate (log intensity, higher = more binding, comparable within an allelic series); with VAX1 [8] it was 12.7 upbm affinity estimate (log intensity, higher = more binding, comparable within an allelic series); with VAX1 [9], 12.5 upbm affinity estimate (log intensity, higher = more binding, comparable within an allelic series); with HOXA2 [10] it was 11.1 upbm affinity estimate (log intensity, higher = more binding, comparable within an allelic series). Further, the binding signal is 11.7 upbm affinity estimate (log intensity, higher = more binding, comparable within an allelic series) with HOXA4 [11]; 12.3 upbm affinity estimate (log intensity, higher = more binding, comparable within an allelic series) with HOXA2 [12]; 12.8 upbm affinity estimate (log intensity, higher = more binding, comparable within an allelic series) in the experiment with VAX1 [13].

Regarding TATTGCCA, the binding signal in the experiment with HESX1 [14] is 7.79 upbm affinity estimate (log intensity, higher = more binding, comparable within an allelic series); in the experiment with HESX1 [15], 7.9 upbm affinity estimate (log intensity, higher = more binding, comparable within an allelic series); with HESX1 [17] it was 7.47 upbm affinity estimate (log intensity, higher = more binding, comparable within an allelic series).

On to TGTGATAA, for which the binding signal was 7.98 upbm affinity estimate (log intensity, higher = more binding, comparable within an allelic series) in the experiment with HESX1 [14]; 8.21 upbm affinity estimate (log intensity, higher = more binding, comparable within an allelic series) in the experiment with HESX1 [15]; 7.65 upbm affinity estimate (log intensity, higher = more binding, comparable within an allelic series) in the experiment with HESX1 [17].

As to CGAGGGTC, the binding signal with HOXB4 [1] was 7.67 upbm affinity estimate (log intensity, higher = more binding, comparable within an allelic series); in the experiment with HOXB4 [2], 7.5 upbm affinity estimate (log intensity, higher = more binding, comparable within an allelic series); in the experiment with VAX1 [8], 6.87 upbm affinity estimate (log intensity, higher = more binding, comparable within an allelic series); with VAX1 [9], 7 upbm affinity estimate (log intensity, higher = more binding, comparable within an allelic series); in the experiment with VAX1 [13], 7.08 upbm affinity estimate (log intensity, higher = more binding, comparable within an allelic series).

As for CTCATTAA, the binding signal was 13.2 upbm affinity estimate (log intensity, higher = more binding, comparable within an allelic series) in the experiment with HOXB4 [1]; 12 upbm affinity estimate (log intensity, higher = more binding, comparable within an allelic series) in the experiment with VENTX [19]; 10.6 upbm affinity estimate (log intensity, higher = more binding, comparable within an allelic series) with HOXA4 [3]; 12 upbm affinity estimate (log intensity, higher = more binding, comparable within an allelic series) with VENTX [20]; 13.3 upbm affinity estimate (log intensity, higher = more binding, comparable within an allelic series) with HOXA2 [4]; 12.5 upbm affinity estimate (log intensity, higher = more binding, comparable within an allelic series) with HOXA4 [5]. Besides, the binding signal in the experiment with HOXB4 [2] was 13.9 upbm affinity estimate (log intensity, higher = more binding, comparable within an allelic series); in the experiment with HOXA2 [6], 13.6 upbm affinity estimate (log intensity, higher = more binding, comparable within an allelic series); with HOXA4 [7], 14 upbm affinity estimate (log intensity, higher = more binding, comparable within an allelic series); with VAX1 [8], 13.7 upbm affinity estimate (log intensity, higher = more binding, comparable within an allelic series); with VAX1 [9], 13.5 upbm affinity estimate (log intensity, higher = more binding, comparable within an allelic series); in the experiment with HOXA2 [10] it was 10.7 upbm affinity estimate (log intensity, higher = more binding, comparable within an allelic series). In addition, the binding signal is 12 upbm affinity estimate (log intensity, higher = more binding, comparable within an allelic series) in the experiment with HOXA4 [11]; 12.9 upbm affinity estimate (log intensity, higher = more binding, comparable within an allelic series) with HOXA2 [12]; 13.6 upbm affinity estimate (log intensity, higher = more binding, comparable within an allelic series) in the experiment with VAX1 [13].

Turning to CATAATAC, the binding signal in the experiment with HESX1 [14] was 7.93 upbm affinity estimate (log intensity, higher = more binding, comparable within an allelic series); with HESX1 [15] it was 8.07 upbm affinity estimate (log intensity, higher = more binding, comparable within an allelic series); in the experiment with VAX1 [8], 10.4 upbm affinity estimate (log intensity, higher = more binding, comparable within an allelic series); with VAX1 [9], 10 upbm affinity estimate (log intensity, higher = more binding, comparable within an allelic series); with VAX1 [13], 10.1 upbm affinity estimate (log intensity, higher = more binding, comparable within an allelic series).

With CATTAGGG, the binding signal in the experiment with HESX1 [14] is 8.41 upbm affinity estimate (log intensity, higher = more binding, comparable within an allelic series); in the experiment with HESX1 [15], 8.4 upbm affinity estimate (log intensity, higher = more binding, comparable within an allelic series); in the experiment with HESX1 [18] it was 6.71 upbm affinity estimate (log intensity, higher = more binding, comparable within an allelic series).

As for ATTCATAA, the binding signal with HESX1 [14] was 7.97 upbm affinity estimate (log intensity, higher = more binding, comparable within an allelic series); in the experiment with HESX1 [15], 8.03 upbm affinity estimate (log intensity, higher = more binding, comparable within an allelic series); with HESX1 [17], 7.62 upbm affinity estimate (log intensity, higher = more binding, comparable within an allelic series).

Take ATGTATAA: the binding signal was 7.77 upbm affinity estimate (log intensity, higher = more binding, comparable within an allelic series) with HESX1 [14]; 7.72 upbm affinity estimate (log intensity, higher = more binding, comparable within an allelic series) with HESX1 [15]; 7.36 upbm affinity estimate (log intensity, higher = more binding, comparable within an allelic series) with HESX1 [17].

As for AATAGTGT, the binding signal with HESX1 [14] was 7.52 upbm affinity estimate (log intensity, higher = more binding, comparable within an allelic series); with HESX1 [15], 7.75 upbm affinity estimate (log intensity, higher = more binding, comparable within an allelic series); with HESX1 [17], 7.31 upbm affinity estimate (log intensity, higher = more binding, comparable within an allelic series).

As for CGTCCCGC, the binding signal was 7.48 upbm affinity estimate (log intensity, higher = more binding, comparable within an allelic series) with HOXB4 [1]; 7.82 upbm affinity estimate (log intensity, higher = more binding, comparable within an allelic series) in the experiment with VENTX [19]; 7.87 upbm affinity estimate (log intensity, higher = more binding, comparable within an allelic series) in the experiment with VENTX [20]; 7.45 upbm affinity estimate (log intensity, higher = more binding, comparable within an allelic series) in the experiment with HOXB4 [2].

Regarding CGGGAGAG, the binding signal with HOXB4 [1] is 7.57 upbm affinity estimate (log intensity, higher = more binding, comparable within an allelic series); with HOXB4 [2] it was 7.66 upbm affinity estimate (log intensity, higher = more binding, comparable within an allelic series).

As to CGGCGAGC, the binding signal with HOXB4 [1] is 7.79 upbm affinity estimate (log intensity, higher = more binding, comparable within an allelic series); with HOXB4 [2], 7.74 upbm affinity estimate (log intensity, higher = more binding, comparable within an allelic series).

As to AACCTATT, the binding signal in the experiment with HESX1 [14] was 8.08 upbm affinity estimate (log intensity, higher = more binding, comparable within an allelic series); with HESX1 [15], 8.17 upbm affinity estimate (log intensity, higher = more binding, comparable within an allelic series); with HESX1 [17], 7.48 upbm affinity estimate (log intensity, higher = more binding, comparable within an allelic series).

The values above are taken from publication PMC11006913.
